The panel holds about 79,000 compounds, 15% with a hit somewhere; the sample as a whole holds those more often. Calls of active or inactive are those of the source. No stated cut-off is given here; in the data, active means growth inhibition above about 70%; inactive means the rest.
Tests used:
[1] = NCI Yeast Anticancer Drug Screen. Data for the wt1 strain (AID 149);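 further: 0% = growth of vehicle-treated wt1 cultures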; conditions: S. cerevisiae wt1 strain (SPY 50644) growth inhibition, hits give high values
Outline: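 Growth inhibition read against vehicle controls after compound exposure of the wt1 yeast strain.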

[2] = NCI Yeast Anticancer Drug Screen. Data for the rad50EPP+ strain (AID 151);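 further: 0% = growth of vehicle-treated control cultures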; conditions: S. cerevisiae rad50 mutant strain, hits give high values
Outline: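 Strain rad50EPP+; compound exposure; % growth inhibition vs vehicle.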

[3] = NCI Yeast Anticancer Drug Screen. Data for the mgt1 strain (AID 153); conditions: S. cerevisiae mgt1 mutant growth inhibition, hits give high values
Outline: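 Read-out: yeast growth inhibition vs vehicle control. Strain mgt1, drawn from a panel altered in DNA damage repair or cell cycle control.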

[4] = NCI Yeast Anticancer Drug Screen. Data for the rad50 strain (AID 155);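 further: 0% = growth of vehicle-only cultures of the same strain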; conditions: S. cerevisiae rad50 strain growth inhibition, hits give high values
Outline: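 Readout: growth inhibition relative to vehicle-treated cultures. Compound exposure was carried out in a genetically defined yeast strain deficient in DNA damage repair.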

[5] = NCI Yeast Anticancer Drug Screen. Data for the mec2-1 strain (AID 157); conditions: S. cerevisiae mec2-1 strain, hits give high values
Outline: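 Cells of the genetically defined mec2-1 yeast strain are incubated with test compound. Inhibition of growth is calculated against vehicle-treated controls.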

[6] = NCI Yeast Anticancer Drug Screen. Data for the rad14 strain (AID 159);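 further: 0% = growth of vehicle-treated control cultures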; conditions: S. cerevisiae rad14 strain growth inhibition, hits give high values
Outline: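 Growth inhibition vs vehicle controls; genetically altered yeast strain (DNA damage repair defect) treated with test compounds.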

[7] = NCI Yeast Anticancer Drug Screen. Data for the sgs1 mgt1 strain (AID 161);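 further: 0% = growth of cultures given vehicle only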; conditions: S. cerevisiae sgs1 mgt1 strain, hits give high values
Outline: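 Inhibition of yeast growth, normalised to vehicle-treated controls, is reported for a strain bearing genetic alterations in DNA damage repair.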

[8] = NCI Yeast Anticancer Drug Screen. Data for the CLN2oe strain (AID 163);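 further: 0% = growth of vehicle-only control cultures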; conditions: S. cerevisiae CLN2oe strain, hits give high values
Outline: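 Strain altered in cell-cycle control, incubated with compound; growth compared to solvent-treated controls.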

[9] = NCI Yeast Anticancer Drug Screen. Data for the cln2 rad14 strain (AID 165);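 further: 0% = growth equal to vehicle treated cultures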; conditions: S. cerevisiae cln2 rad14 strain, hits give high values
Outline: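 The screen exposed genetically defined yeast (cln2 rad14) to test compounds and scored growth inhibition relative to vehicle-treated controls.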

[10] = NCI Yeast Anticancer Drug Screen. Data for the bub3 strain (AID 167); conditions: S. cerevisiae bub3 mutant strain, hits give high values
Outline: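 Readout: yeast growth inhibition, expressed relative to vehicle-only wells. The test organism is a mutant strain from a panel with lesions in DNA repair or checkpoint genes.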

[11] = NCI Yeast Anticancer Drug Screen. Data for the wt2 strain (AID 169);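 further: 0% = growth of vehicle-treated yeast cultures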; conditions: S. cerevisiae wt2 strain growth inhibition, hits give high values
Outline: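 Steps: yeast strain treated with compound; growth recorded; inhibition calculated relative to cultures given vehicle alone.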

[12] = NCI Yeast Anticancer Drug Screen. Data for the mlh1 strain (AID 171);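 further: 0% = growth of vehicle-treated control cultures of the same strain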; conditions: S. cerevisiae mlh1 strain growth inhibition, hits give high values
Outline: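 Yeast screen: mutant strain plus compound, growth scored against vehicle control wells.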

[13] = NCI Yeast Anticancer Drug Screen. Data for the sgs1 strain (AID 173);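 further: 0% = growth of vehicle-only control cultures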; conditions: S. cerevisiae sgs1 mutant, hits give high values
Outline: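 Inhibition of yeast growth served as the measure. The mutant strain was treated with each compound, and growth was normalised to cultures receiving vehicle alone.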

[14] = NCI Yeast Anticancer Drug Screen. Data for the mlh1 rad18 strain (AID 175); conditions: S. cerevisiae mlh1 rad18 strain growth inhibition, hits give high values
Outline: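 Compound-treated yeast growth, normalised to vehicle controls. Strain bears defined DNA repair mutations.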

[15] = NCI Yeast Anticancer Drug Screen. Data for the rad18 strain (AID 177); conditions: S. cerevisiae rad18 mutant growth inhibition, hits give high values
Outline: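 Inhibition values reflect reduced yeast growth compared with vehicle-treated controls, using a strain engineered with a DNA damage repair defect.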

[16] = at 5.0 µM (retest, dose inferred, filed as 0.5)
[17] = at 50.0 µM (retest, dose inferred, filed as 5.0)

Measured: growth inhibition

CC(C)CC(NC(=O)C(N)C(C)C)C(=O)NC(CCCCN)C(=O)Nc1ccc(N(CCCl)CCCl)cc1 (stereo not drawn)
inactive: [1]; at 1.2 µM -16% | [1]; at 3.7 µM -10% | [1]; at 11.0 µM -15% | [1]; at 33.0 µM -11% | [1]; at 100.0 µM -18% | [2]; at 1.2 µM 10% | [2]; at 3.7 µM 9% | [2]; at 11.0 µM 13% | [2]; at 33.0 µM 7% | [2]; at 100.0 µM 12% | [3]; at 1.2 µM -6% | [3]; at 3.7 µM -16% | [3]; at 11.0 µM -17% | [3]; at 33.0 µM -5% | [3]; at 100.0 µM -21% | [4]; at 1.2 µM 8% | [4]; at 3.7 µM 10% | [4]; [16] 38% | [4]; at 11.0 µM 8% | [4]; at 33.0 µM 0% | [4]; at 50.0 µM 16.4% | [4]; at 100.0 µM 2% | [5]; at 1.2 µM -21% | [5]; at 3.7 µM -17% | [5]; [16] 19% | [5]; at 11.0 µM -18% | [5]; at 33.0 µM -17% | [5]; [17] 22% | [5]; at 50.0 µM -7.45% | [5]; at 100.0 µM -16% | [6]; at 1.2 µM -2% | [6]; at 3.7 µM 0% | [6]; at 11.0 µM -2% | [6]; at 33.0 µM -2% | [6]; at 100.0 µM -8% | [7]; [16] 21% | [7]; [17] 34% | [7]; at 50.0 µM -48.5% | [8]; at 1.2 µM -3% | [8]; at 3.7 µM 7% | [8]; at 11.0 µM 6% | [8]; at 33.0 µM 1% | [8]; at 100.0 µM -2% | [9]; [16] 13% | [9]; [17] 25% | [9]; at 50.0 µM -7.1% | [10]; at 1.2 µM -23% | [10]; at 3.7 µM -16% | [10]; [16] 25% | [10]; at 11.0 µM -16% | [10]; at 33.0 µM -13% | [10]; [17] 17% | [10]; at 50.0 µM -28.2% | [10]; at 100.0 µM -25% | [11]; at 1.2 µM -89% | [11]; at 3.7 µM -88% | [11]; at 11.0 µM -86% | [11]; at 33.0 µM -74% | [11]; at 100.0 µM -78% | [12]; at 1.2 µM -1% | [12]; at 3.7 µM 9% | [12]; at 11.0 µM -3% | [12]; at 33.0 µM -5% | [12]; at 100.0 µM -19% | [13]; at 1.2 µM -4% | [13]; at 3.7 µM 10% | [13]; at 11.0 µM 8% | [13]; at 33.0 µM -3% | [13]; at 100.0 µM 3% | [14]; [16] 19% | [14]; [17] 37% | [14]; at 50.0 µM -44.7% | [15]; at 1.2 µM -7% | [15]; at 3.7 µM -12% | [15]; at 11.0 µM -16% | [15]; at 33.0 µM -20% | [15]; at 100.0 µM -23%
active: [4]; [17] 92%

Reference: PubChem BioAssay (NCI)
